{"source": "PubChem BioAssay", "key": {"[1]": {"experiment": "galactose survival enhancers in mitochondrial complex I cybrids – cell-based, galactose medium, ATP luminescence, primary screen (AID 1645843;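 active = z-score of at least 1.8 in each of two replicates, scored against plate mean and spread of sample wells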;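 also: positive z means more ATP and so rescue of galactose-driven cybrid death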)", "details": "complex I mutant cybrid cells, 72 h, stronger effect = higher value"}, "[2]": {"experiment": "growth inhibition, single agent or in combination, cell-based, chromothripsis tumors, cisplatin or BGB combos (AID 1671449);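 also: cells exposed for 96 hours; 0% = vehicle DMSO and 100% = killing by high DMSO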", "details": "LFS_MB_P medulloblastoma cells"}, "[3]": {"experiment": "growth inhibition, single agent and combos, cell-based, chromothripsis tumors, cisplatin or BGB combos (AID 1671450);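 also: cells exposed to compound for four days; 0% = vehicle DMSO and 100% = cell killing by high DMSO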", "details": "HDN33 neuroblastoma cells, stronger effect = higher value"}, "[4]": {"experiment": "growth inhibition, single agents and combos, ICB984, cell-based, cisplatin or BGB combos, synergistic combos for chromothripsis tumors (AID 1671451; call rule not given here;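 also: cells exposed for 96 hours before readout; 0% = vehicle DMSO and 100% = killing by high DMSO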)", "details": "ICB984 medulloblastoma cells, drug combinations, stronger effect = higher value"}, "[5]": {"experiment": "growth inhibition, single agents and combos, LFS_MB_1R, cell-based, cisplatin or BGB combos, synergistic combos for chromothripsis tumors (AID 1671452);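 also: cells exposed for 96 hours before readout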", "details": "LFS_MB_1R medulloblastoma cells, stronger effect = higher value"}, "[6]": {"experiment": "growth inhibition, single agents and combos, HTB85, cell-based, BGB or cisplatin IC20 combos, synergistic combos for chromothripsis tumors (AID 1671453);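 also: cells exposed for 96 hours before readout; 0% = vehicle DMSO and 100% = high DMSO killing control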", "details": "HTB85 osteosarcoma cells, drug combinations, stronger effect = higher value"}, "[7]": {"experiment": "growth inhibition, single agents and combos, CRL2098, cell-based, BGB or cisplatin IC20 combos, synergistic combos for chromothripsis tumors (AID 1671454);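 also: cells exposed for 96 h before readout; 0% = vehicle DMSO and 100% = killing by high DMSO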", "details": "CRL2098 osteosarcoma cells, drug combinations, stronger effect = higher value"}, "[8]": {"experiment": "growth inhibition, single agents and combos, HD-MB03, cell-based, BGB or cisplatin IC20 combos, synergistic combos for chromothripsis tumors (AID 1671455; in the data active = inhibition above about 83%;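 also: 0% = vehicle DMSO and 100% = high DMSO as cytotoxic control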)", "details": "HD-MB03 medulloblastoma cells, stronger effect = higher value"}, "[9]": {"experiment": "growth inhibition, single agents and combos, UWB1.289, cell-based, BGB or cisplatin combos, synergistic combos for chromothripsis tumors (AID 1671456);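 also: cells exposed to compound for four days; 0% = vehicle DMSO and 100% = killing by high DMSO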", "details": "UWB1.289 ovarian carcinoma cells, stronger effect = higher value"}, "[10]": {"experiment": "growth inhibition, single agents and combos, LFS_MB_2R, cell-based, cisplatin combos, synergistic combos for chromothripsis tumors (AID 1671457);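 also: cells exposed to compound for four days before readout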", "details": "LFS_MB_2R medulloblastoma cells, stronger effect = higher value"}, "[11]": {"experiment": "growth inhibition, MDA-MB-436, cell-based, BGB or cisplatin combos, synergistic combos for chromothripsis tumors (AID 1671458; call rule not given here;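 also: cells exposed for 96 hours; 0% = vehicle DMSO and 100% = killing by high DMSO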)", "details": "MDA-MB-436 breast carcinoma growth inhibition, drug combinations, stronger effect = higher value"}, "[12]": {"experiment": "UWB1.289_BRCA1 ovarian cancer growth, cell-based, BGB or cisplatin combinations (AID 1671459)", "details": "UWB1.289 BRCA1 ovarian carcinoma, drug combinations, stronger effect = higher value"}, "[13]": {"experiment": "drug combination toxicity in non-malignant astrocytes – cell-based, BGB or cisplatin IC20 combos, cytotoxicity control for chromothriptic childhood tumor combination screen (AID 1671460);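 also: cells exposed to compounds for 96 hours before viability readout; 0% = vehicle and 100% = killing control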", "details": "Human astrocytes, viability inhibition, drug combinations, at 0.5 µM, stronger effect = higher value"}, "[14]": {"experiment": "BT084 cell growth, single and combined drugs, ICGC_MB145, cisplatin and BGB IC40 combos (AID 1671461);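 also: cells exposed to drugs for 96 hours; 0% = vehicle DMSO and 100% = high DMSO full killing control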", "details": "BT084 medulloblastoma cells, drug combinations, stronger effect = higher value"}, "[15]": {"experiment": "RCMB18 cell growth, single agent and combined, cisplatin and BGB IC40 combos (AID 1671462);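 also: cells exposed to compound for four days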", "details": "RCMB18 medulloblastoma cells, stronger effect = higher value"}, "[16]": {"experiment": "CRL1545 cell growth, single agent and combined, cisplatin and BGB IC20 combos (AID 1671464);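 also: cells exposed to compound for 96 hours before readout; 0% = vehicle DMSO and 100% = high DMSO killing control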", "details": "CRL1545 osteosarcoma cells, stronger effect = higher value"}, "[17]": {"details": "measured here: combination with BGB IC40, at 0.05 µM"}, "[18]": {"details": "measured here: with BGB IC20 combination, at 0.5 µM"}, "[19]": {"details": "measured here: with cisplatin IC20 combination, at 0.5 µM"}, "[20]": {"details": "measured here: combination with cisplatin, at 0.5 µM"}, "[21]": {"details": "measured here: combination with cisplatin, at 5 µM"}}, "note": "Activity calls are given as the source filed them. Rule as the data show it, unless noted: active = inhibition above about 80%; inactive = the rest.", "data": [{"smiles": "Cc1nn(C)cc1-c1ccnc(NCCc2nc(-c3ccccn3)no2)n1", "values": [{"measurement": "z-score", "setting": "[1]", "value": "-0.82 (inactive)"}]}, {"smiles": "CC(C)CN1CCN(c2ccc(C(F)(F)F)cn2)C(C)C1=O", "note": "(stereo unspecified)", "values": [{"measurement": "z-score", "setting": "[1]", "value": "-0.56 (inactive)"}]}, {"smiles": "O=C1NCCN(C(=O)c2ccc(Cl)cc2)C1Cc1ccccc1", "note": "(stereo unspecified)", "values": [{"measurement": "z-score", "setting": "[1]", "value": "0.59 (inactive)"}]}, {"smiles": "Cc1cn(C2CC(O)C(COP(=O)(O)OP(=O)(O)OP(=O)(O)O)O2)c(=O)[nH]c1=O", "note": "(stereo unspecified)", "values": [{"measurement": "inhibition", "setting": "[2]; at 0.5 µM, stronger effect = higher value", "value": "-19.9% (inactive)"}, {"measurement": "inhibition", "setting": "[2]; measured here: combination with BGB IC20, at 0.005 µM", "value": -8.93, "unit": "%"}, {"measurement": "inhibition", "setting": "[2]; measured here: combination with BGB IC40, at 0.005 µM", "value": 80.9, "unit": "%"}, {"measurement": "inhibition", "setting": "[2]; [17]", "value": 0.344, "unit": "%"}, {"measurement": "inhibition", "setting": "[2]; measured here: combination with cisplatin, at 0.5 µM, stronger effect = higher value", "value": -42.6, "unit": "%"}, {"measurement": "inhibition", "setting": "[2]; measured here: combination with cisplatin, at 5 µM, stronger effect = higher value", "value": -12.4, "unit": "%"}, {"measurement": "inhibition", "setting": "[3]; BGB combo, at 5 µM", "value": -9.68, "unit": "%"}, {"measurement": "inhibition", "setting": "[3]; at 0.5 µM", "value": "4.14% (inactive)"}, {"measurement": "inhibition", "setting": "[3]; cisplatin combo, at 5 µM", "value": 0.577, "unit": "%"}, {"measurement": "inhibition", "setting": "[3]; [18]", "value": -1.96, "unit": "%"}, {"measurement": "inhibition", "setting": "[3]; [19]", "value": 7.93, "unit": "%"}, {"measurement": "inhibition", "setting": "[3]; single agent, at 5 µM", "value": 1.73, "unit": "%"}, {"measurement": "inhibition", "setting": "[4]; BGB IC20 combo, at 0.005 µM", "value": 10.7, "unit": "%"}, {"measurement": "inhibition", "setting": "[4]; BGB IC40 combo, at 0.005 µM", "value": 17.3, "unit": "%"}, {"measurement": "inhibition", "setting": "[4]; BGB IC40 combo, at 0.05 µM", "value": 24, "unit": "%"}, {"measurement": "inhibition", "setting": "[4]; at 0.5 µM", "value": "8.18% (inactive)"}, {"measurement": "inhibition", "setting": "[4]; cisplatin combo, at 0.05 µM", "value": 20.3, "unit": "%"}, {"measurement": "inhibition", "setting": "[4]; cisplatin combo, at 0.5 µM", "value": 3.65, "unit": "%"}, {"measurement": "inhibition", "setting": "[4]; cisplatin combo, at 5 µM", "value": -24.4, "unit": "%"}, {"measurement": "inhibition", "setting": "[4]; measured here: 5 uM single agent, at 5 µM", "value": 4.13, "unit": "%"}, {"measurement": "inhibition", "setting": "[5]; at 0.5 µM", "value": "6.88% (inactive)"}, {"measurement": "inhibition", "setting": "[5]; [17]", "value": -1.92, "unit": "%"}, {"measurement": "inhibition", "setting": "[5]; [20]", "value": 9.07, "unit": "%"}, {"measurement": "inhibition", "setting": "[5]; [21]", "value": 4.13, "unit": "%"}, {"measurement": "inhibition", "setting": "[6]; at 0.5 µM", "value": "7.15% (inactive)"}, {"measurement": "inhibition", "setting": "[6]; measured here: with BGB IC20, at 0.5 µM", "value": 27.1, "unit": "%"}, {"measurement": "inhibition", "setting": "[6]; measured here: with BGB IC20, at 5 µM", "value": 13.2, "unit": "%"}, {"measurement": "inhibition", "setting": "[6]; measured here: with cisplatin IC20, at 0.5 µM", "value": -5.05, "unit": "%"}, {"measurement": "inhibition", "setting": "[6]; measured here: with cisplatin IC20, at 5 µM", "value": 1.73, "unit": "%"}, {"measurement": "inhibition", "setting": "[6]; single agent, at 5 µM", "value": 10.9, "unit": "%"}, {"measurement": "inhibition", "setting": "[7]; at 0.5 µM", "value": "6.85% (inactive)"}, {"measurement": "inhibition", "setting": "[7]; measured here: combination with BGB at IC20, at 0.5 µM", "value": -16.6, "unit": "%"}, {"measurement": "inhibition", "setting": "[7]; measured here: combination with cisplatin at IC20, at 0.5 µM", "value": 29.2, "unit": "%"}, {"measurement": "inhibition", "setting": "[8]; at 0.5 µM", "value": "10.7% (inactive)"}, {"measurement": "inhibition", "setting": "[8]; measured here: combo with BGB at IC20, at 0.5 µM", "value": 9.76, "unit": "%"}, {"measurement": "inhibition", "setting": "[8]; measured here: combo with cisplatin at IC20, at 0.5 µM", "value": 8, "unit": "%"}, {"measurement": "inhibition", "setting": "[9]; at 0.5 µM", "value": "7.19% (inactive)"}, {"measurement": "inhibition", "setting": "[9]; measured here: inhibition with BGB combination, at 0.05 µM", "value": 12.5, "unit": "%"}, {"measurement": "inhibition", "setting": "[9]; measured here: inhibition with cisplatin combination, at 0.05 µM", "value": -3.67, "unit": "%"}, {"measurement": "inhibition", "setting": "[10]; at 0.5 µM", "value": "0.97% (inactive)"}, {"measurement": "inhibition", "setting": "[10]; [20]", "value": 8.52, "unit": "%"}, {"measurement": "inhibition", "setting": "[10]; [21]", "value": 26.6, "unit": "%"}, {"measurement": "inhibition", "setting": "[11]; at 0.5 µM", "value": "2% (inactive)"}, {"measurement": "inhibition", "setting": "[11]; measured here: BGB combination, at 0.5 µM", "value": -1.94, "unit": "%"}, {"measurement": "inhibition", "setting": "[11]; measured here: BGB combination, at 5 µM", "value": 2.66, "unit": "%"}, {"measurement": "inhibition", "setting": "[11]; measured here: cisplatin combination, at 0.5 µM", "value": -0.048, "unit": "%"}, {"measurement": "inhibition", "setting": "[11]; measured here: cisplatin combination, at 5 µM", "value": 5.35, "unit": "%"}, {"measurement": "inhibition", "setting": "[12]; BGB combination, concentration series, at 5 µM", "value": 5.28, "unit": "%"}, {"measurement": "inhibition", "setting": "[12]; at 0.5 µM", "value": "7.57% (inactive)"}, {"measurement": "inhibition", "setting": "[12]; cisplatin combination, concentration series, at 5 µM", "value": 6.92, "unit": "%"}, {"measurement": "inhibition", "setting": "[13]", "value": "2.58% (inactive)"}, {"measurement": "inhibition", "setting": "[13]; measured here: combo with BGB IC20", "value": -0.198, "unit": "%"}, {"measurement": "inhibition", "setting": "[13]; measured here: combo with cisplatin IC20", "value": 3.8, "unit": "%"}, {"measurement": "inhibition", "setting": "[14]; at 0.5 µM", "value": "6.5% (inactive)"}, {"measurement": "inhibition", "setting": "[14]; cisplatin combination, at 0.5 µM", "value": 4.31, "unit": "%"}, {"measurement": "inhibition", "setting": "[14]; cisplatin combination, at 5 µM", "value": -28.2, "unit": "%"}, {"measurement": "inhibition", "setting": "[14]; measured here: BGB IC40 combination 0.05 uM, at 0.05 µM", "value": 23.2, "unit": "%"}, {"measurement": "inhibition", "setting": "[14]; single agent, at 5 µM", "value": 18.9, "unit": "%"}, {"measurement": "inhibition", "setting": "[15]; at 0.5 µM", "value": "-1.71% (inactive)"}, {"measurement": "inhibition", "setting": "[15]; cisplatin combo, at 5 µM", "value": -2.93, "unit": "%"}, {"measurement": "inhibition", "setting": "[15]; measured here: BGB IC40 combination, at 0.05 µM", "value": 18.6, "unit": "%"}, {"measurement": "inhibition", "setting": "[15]; [20]", "value": -28.7, "unit": "%"}, {"measurement": "inhibition", "setting": "[15]; single agent, at 5 µM", "value": 2.51, "unit": "%"}, {"measurement": "inhibition", "setting": "[16]; at 0.5 µM", "value": "12.4% (inactive)"}, {"measurement": "inhibition", "setting": "[16]; [18]", "value": 17.1, "unit": "%"}, {"measurement": "inhibition", "setting": "[16]; [19]", "value": 8.61, "unit": "%"}, {"measurement": "inhibition", "setting": "[16]; single agent, at 0.05 µM", "value": -33, "unit": "%"}, {"measurement": "inhibition", "setting": "[16]; single agent, at 5 µM", "value": -18, "unit": "%"}]}]}
